Data from PubChem BioAssay (EPA / NIEHS).
Inconclusive results are not listed. Activity calls are given as the source filed them. How the source made its calls, unless noted: active means hit-call score of the fitted dose curve at least 0.9, where 1 is the maximum; inconclusive means response in the unintended direction; inactive means score below 0.9.

Key:
[1] = CCTE_Harrill_HTTr_CellCount_MCF7: CCTE's Cell Proliferation Assessment for the High-Throughput Transcriptomics (HTTr) Platform, Harrill Lab (AID 2284012);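 further: cells exposed to compound for six hours; intended direction is loss of nuclei count meaning fewer cells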
How it was run: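 Cell count from high-content imaging of Hoechst-labeled nuclei serves as viability/growth readout. Chemicals were applied to MCF-7 cells in eight concentrations for six hours, with fitting in both directions relative to DMSO.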

[2] = CCTE_Shafer_MEA_acute_burst_number: CCTE's Neural Acute Assay for Single-Electrode Bursts, Shafer Lab (AID 2284013; active means hit-call score of the fitted dose curve at least 0.9, where 1 is the maximum; inactive means score below 0.9)
How it was run: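 Primary rat cortical neurons on 16-electrode MEA wells, DIV 13 or 15, exposed to compound (0.03-40 uM; ≥3 wells); 40-min recordings at 37 C before and after treatment. Burst count expressed as percent change from baseline, DMSO as negative control.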

[3] = CCTE_Shafer_MEA_acute_burst_duration_mean: CCTE's Neural Acute Assay for Mean Burst Duration, Shafer Lab (AID 2284014; active means hit-call score of the fitted dose curve at least 0.9, where 1 is the maximum; inactive means score below 0.9;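 further: hits are decreases in mean burst duration relative to DMSO controls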)
How it was run: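 Mean burst duration was compared between a 40 min baseline and a 40 min recording in the presence of compound (0.03-40 uM, 37 C), giving percent change per well. Cultures were rat cortical neurons at DIV 13 or 15; wells needed ≥10 active electrodes.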

[4] = CCTE_Shafer_MEA_acute_per_burst_spike_number_mean: CCTE's Neural Acute Assay for Average Number of Spikes Per Burst, Shafer Lab (AID 2284015; active means hit-call score of the fitted dose curve at least 0.9, where 1 is the maximum; inactive means score below 0.9;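 further: hits are decreases in mean spikes per burst versus baseline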)
Procedure: CCTE_Shafer_MEA_acute assay is conducted using Axion Biosystems 48 well microelectrode array (MEA) plates and Maestro recording system. Each well of the MEA plate contains a grid of 16 microelectrodes embedded in the culture surface. Electrically active cells, such as neurons, can be cultured over the electrodes, and electrical activity in these cells can be recorded extracellularly. The spontaneous firing of neurons is captured from each electrode on a microsecond timescale providing both temporally and spatially precise data. […] The CCTE_Shafer_MEA_acute assay uses primary cultures of rat cortical neurons. […] The recordings before and after chemical treatment are used to calculate a percent change in the mean number of spikes per burst in each well.Data from the assay component CCTE_Shafer_MEA_acute_per_burst_spike_number_mean was analyzed into 1 assay endpoint. This assay endpoint, CCTE_Shafer_MEA_acute_per_burst_spike_number_mean, was analyzed in the negative analysis fitting direction relative to DMSO as the negative control and baseline of activity. […]
Spontaneous activity in the cortical cultures was recorded using an Axion Biosystems Maestro 768 channel amplifier and Axion Integrated Studios (AxIS) v1.8 (or later) software. […] Any electrodes with rms noise levels greater than 5 uV were grounded (e.g., no data were recorded). […]

[5] = CCTE_Shafer_MEA_acute_interburst_interval_mean: CCTE's Neural Acute Assay for Mean Interburst Interval, Shafer Lab (AID 2284016; active means hit-call score of the fitted dose curve at least 0.9, where 1 is the maximum; inactive means score below 0.9;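 further: percent change of mean interburst interval versus each well's own pre-dose baseline; curves fitted for decrease in interburst interval relative to DMSO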)
How it was run: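 Percent change in mean single-electrode interburst interval was calculated per well from 40 min recordings before and after compound (0.03-40 uM). Recordings were made at 37 C on rat cortical cultures at DIV 13 or 15, with spikes detected at 8x rms threshold.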

[6] = CCTE_Shafer_MEA_acute_burst_percentage_mean: CCTE's Neural Acute Assay for Percentage of Spikes in a Burst, Shafer Lab (AID 2284017; active means hit-call score of the fitted dose curve at least 0.9, where 1 is the maximum; inactive means score below 0.9;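 further: curve fitted for loss of signal so potency reflects decreased burst percentage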)
How it was run: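 Well-level mean burst percentage from a 40-min recording after compound (0.03-40 uM) expressed as percent change from a 40-min baseline at 37C. Cultures: primary rat cortical neurons on MEA, dosed on DIV 13 or 15; fitted downward relative to DMSO.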

[7] = CCTE_Shafer_MEA_acute_burst_percentage_std: CCTE's Neural Acute Assay for Standard Deviation of Burst Percentage, Shafer Lab (AID 2284018; active means hit-call score of the fitted dose curve at least 0.9, where 1 is the maximum; inactive means score below 0.9;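 further: fitted in the negative direction so actives lower burst percentage SD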)
How it was run: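 Value is percent change from baseline in the across-electrode SD of spikes-in-bursts percentage, wells with >/= 10 active electrodes. Acute 40-min exposure to 0.03-40 uM on DIV 13 or 15 rat cortical cultures, recorded at 37 C after 40-min baseline.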

[8] = CCTE_Shafer_MEA_acute_per_network_burst_spike_number_mean: CCTE's Neural Acute Assay for Average Number of Spikes in a Network Burst, Shafer Lab (AID 2284019; active means hit-call score of the fitted dose curve at least 0.9, where 1 is the maximum; inactive means score below 0.9)
How it was run: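 Percent change from baseline in mean spikes per network burst, spikes detected at 8x rms noise. Each compound at 0.03-40 uM in at least three wells of rat cortical cultures, recorded 40 min before and 40 min during exposure.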

[9] = CCTE_Shafer_MEA_acute_per_network_burst_spike_number_std: CCTE's Neural Acute Assay for Standard Deviation of Number of Spikes in a Network Burst, Shafer Lab (AID 2284020; active means hit-call score of the fitted dose curve at least 0.9, where 1 is the maximum; inactive means score below 0.9;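 further: fitted for decrease in spike-number SD versus DMSO so actives lower it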)
How it was run: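 Endpoint: percent change from 40 min baseline in standard deviation of spikes per network burst, after 40 min compound exposure (0.03-40 uM, 37 C). Cortical rat neurons on MEA at DIV 13 or 15; spikes detected at 8x rms noise, 300-5000 Hz band-pass.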

[10] = CCTE_Shafer_MEA_acute_per_network_burst_electrodes_number_mean: CCTE's Neural Acute Assay for Mean Number of Electrodes in a Network Burst, Shafer Lab (AID 2284021; active means hit-call score of the fitted dose curve at least 0.9, where 1 is the maximum; inactive means score below 0.9;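 further: curves fitted for decreases only so hits reduce electrodes per burst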)
How it was run: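 Rat primary cortical neurons on 16-electrode MEA wells were recorded 40 min at baseline on DIV 13 or 15, then 40 min after compound (0.03-40 uM), at 37 C. Value is percent change per well, fitted in loss direction versus DMSO.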

## CCCCCCCCCCCCC[N+](C)(C)Cc1ccccc1
[1]
  outcome: inactive

## C[C@]12CC[C@H]3C(=CCc4cc(O)ccc43)[C@@H]1CCC2=O
[1]
  outcome: inactive

## CSc1ccc(O)cc1C
[1]
  outcome: inactive

## CC(C)(C)c1cc(CCC(=O)OCC(COC(=O)CCc2cc(C(C)(C)C)c(O)c(C(C)(C)C)c2)(COC(=O)CCc2cc(C(C)(C)C)c(O)c(C(C)(C)C)c2)COC(=O)CCc2cc(C(C)(C)C)c(O)c(C(C)(C)C)c2)cc(C(C)(C)C)c1O
[1]
  outcome: inactive

## Cc1cccc(C)n1
[1]
  outcome: inactive

## CCc1ccc(C)nc1
[1]
  outcome: inactive

## CC(=O)CCC(C)C
[1]
  outcome: inactive

## CC1CCCCC1
[1]
  outcome: inactive

## Cc1ccc(O)c(-n2nc3ccccc3n2)c1
[1]
  outcome: inactive

## CN(N=O)C(=O)N[C@@H]1[C@@H](O)[C@H](O)[C@@H](CO)O[C@@H]1O
[1]
  outcome: inactive

## Brc1ccccn1
[1]
  outcome: inactive

## CCCCCCCCCc1ccc(OCCO)cc1
[1]
  outcome: inactive

## Cc1cc(=O)[nH]c(C(C)C)n1
[1]
  outcome: inactive

## CN(C)C(C)(C)CO
[1]
  outcome: inactive

## CCN=C1C=CC(=C(c2ccc(N(CC)CC)cc2)c2ccc(N(CC)CC)cc2)c2ccccc21
[1]
  AC50: 92200 nM (active)
[2]
  AC50: 545 nM (active)
[3]
  outcome: inactive
[4]
  AC50: 518 nM (active)
[5]
  AC50: 361 nM (active)
[6]
  AC50: 549 nM (active)
[7]
  outcome: inactive
[8]
  outcome: inactive
[9]
  AC50: 718 nM (active)
[10]
  AC50: 498 nM (active)

## CCCCCCCC/C=C\CCCCCCCC(=O)N(C)CC(=O)O
[1]
  outcome: inactive

## Cc1cnccn1
[1]
  outcome: inactive

## CCCCCCCCn1sc(Cl)c(Cl)c1=O
[1]
  outcome: inactive

## CCN=c1cc2oc3cc(NCC)c(C)cc3c(-c3ccccc3C(=O)OCC)c-2cc1C
[1]
  outcome: inactive
